# RORgamma inh – blocks mouse ROR gamma transcriptional activity; Drosophila S2 Gal4-RORgamma UAS-luciferase reporter, 20 h; Potency, µM (highest dose often 53.6 µM), for the others: at the highest dose activity change, negative = inhibition, hits mostly inhibitors; 5.4% of 310,000 active; P51450; further: nearly all actives have a fitted effect of over 60% in size
# Target sequence (P51450 whole entry, looked up, the tested form may be a part): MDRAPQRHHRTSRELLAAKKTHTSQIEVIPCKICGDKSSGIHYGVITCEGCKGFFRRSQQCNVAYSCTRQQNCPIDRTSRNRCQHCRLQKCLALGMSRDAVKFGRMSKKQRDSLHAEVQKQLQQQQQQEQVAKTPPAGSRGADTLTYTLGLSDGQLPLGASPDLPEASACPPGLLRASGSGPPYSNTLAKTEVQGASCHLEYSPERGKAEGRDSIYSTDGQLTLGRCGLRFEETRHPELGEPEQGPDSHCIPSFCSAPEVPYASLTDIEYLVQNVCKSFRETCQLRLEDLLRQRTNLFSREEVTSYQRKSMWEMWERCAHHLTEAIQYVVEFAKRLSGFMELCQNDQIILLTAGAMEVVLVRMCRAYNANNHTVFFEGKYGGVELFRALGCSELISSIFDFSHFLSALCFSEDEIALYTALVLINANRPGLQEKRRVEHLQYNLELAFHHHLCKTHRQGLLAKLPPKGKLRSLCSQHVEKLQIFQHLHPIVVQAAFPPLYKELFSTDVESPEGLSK
#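 Drosophila S2 cells stably expressing Gal4-DBD/mouse RORγ fusion under metallothionein promoter plus UAS-luciferase; compound 1 h, then 700 uM CuSO4 induction for 20 h at ambient temperature; inhibition read as reduced luminescence.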
# PLK1 PBD block – blocks phosphopeptide binding to human PLK1 polo-box domain. 2.8% of 360,000 active. Potency, µM, without a hit: max response, negative = inhibition, hits mostly inhibitors. Plk1 PBD binding of FITC phosphopeptide, fluorescence polarization. AID 720504; further: series mostly up to about 57 µM; nearly all actives have a fitted effect of over 65% in size
# ALDH1A1 inh – ALDH1A1 (human) enzyme inhibition; Purified ALDH1A1, NADH fluorescence, propionaldehyde substrate; Potency, µM (top dose mostly 75.3 µM), inactives show top-dose activity, negative = inhibition, hits mostly inhibitors; 7.3% of 220,000 active; AID 1030; active means well fitted inhibition curve with a large enough effect, not every such curve was filed as active; inconclusive means small, poorly fitted or top-dose-only effect, or another doubt; inactive means no such curve, though single readings can be large or run the other way;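 further: plate controls were no enzyme wells and a reference inhibitor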
# VP16 counter – Gal4-VP16 reporter inhibition counter-screen | Potency, µM (series often up to 53.6 µM), for the others: top-dose activity, negative = inhibition, usual class: inhibitors | 3.5% of 310,000 active | AID 2546 | Drosophila S2 Gal4-VP16 UAS-luciferase, luminescence, 20 h;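 further: Gal4-VP16 expression switched on by copper sulfate through the metallothionein promoter; nearly all actives have a fitted effect of over 50% in size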
# Sfp PPTase inh – blocks B. subtilis Sfp PPTase activity; Biochemical Sfp PPTase activity, qHTS; Potency, µM, for inactives: largest response in the series, negative = inhibition, actives largely listed as inhibitors; AID 1490; 3.5% of 310,000 active; Q9F4F7;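 further: the enzyme is Sfp with the accession as filed and its product quenches rhodamine fluorescence; 0% = enzyme reaction without inhibitor and -100% = no enzyme wells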
#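 After 15 min at room temperature with compound, 15 nM Sfp received 5 uM rhodamine-CoA plus 12.5 uM BHQ-2-ybbR (50 mM Hepes pH 7.6, 10 mM MgCl2). Rate came from the fluorescence difference over 30 min, ex 525/em 598 nm.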
# Numbers without * were called inactive; ? = inconclusive; · = not tested or not shown; ! = a repeat was not active; [ ] = dose if it differs, or a comment. Rows were chosen to be rich in hits. Some 12% of all compounds tested hit in one or more screens of this group. Unless noted, the call rests on the fitted dose curve; in most records, active means well fitted curve in the direction sought with a large enough effect; inconclusive means small, poorly fitted or top-dose-only effect, or another doubt; inactive means no such curve, though single readings can be large; an effect the other way counts as inactive or inconclusive. Unless noted, on the % scale 0 is the no-effect control and ±100 the full control effect; potency means the concentration at half of the fitted maximal effect.
SMILES,RORgamma inh,PLK1 PBD block,ALDH1A1 inh,VP16 counter,Sfp PPTase inh
COC(=O)c1cnn(-c2ccccc2)c1/C=N/NC(=S)Nc1ccc(Cl)cc1,0.45µM*,1%,·,2µM*,15%
O=C(O)CNC(=S)N(Cc1ccccc1F)C1CCCCC1,-1%,3%,?,-9%,-13%
CC1=NN(Cc2c(C)nn(Cc3ccccc3)c2C)C(C)(C)C1,13µM*,8%,1%,9%,2%
COCCNc1c2c(nc3ccccc13)CCC2,-36%,0%,·,-6%,14%
CCc1ccc(C(O)c2ncc(-c3ccc(C)cc3)[nH]2)cc1 (stereo not drawn),·,-23%,·,·,·
O=C(OCC(=O)c1ccccc1Br)c1ccccn1,3%,?,?,21%,56µM*
Cc1c(C=O)c2ccccn2c1C(=O)c1ccc(Cl)c([N+](=O)[O-])c1,0%,-8%,2.8µM*,3%,9%
NS(=O)(=O)c1cccc(C(=O)N2CCCc3ccccc32)c1,·,-3%,·,·,·
O=C(CCN1C(=O)S/C(=C\c2ccccc2)C1=O)Nc1ccc(O)cc1C(=O)O,5%,-17%,·,-6%,4%
C=CCn1c(C)cc(-c2csc(N)n2)c1C,-21%,?,-3%,3%,40µM*
O=C(Nc1cccc2cccnc12)c1ccc2sc([C@@H]3O[C@H](CO)[C@H](O)[C@H](O)[C@H]3O)nc2c1,·,2%,·,·,·
CC(C)C(c1nnnn1C(C)(C)C)N1CCN(c2cccc(Cl)c2)CC1 (stereo not drawn),-8%,3µM*,4%,1%,8%
O=c1c(-c2cccs2)nc2cnc(Oc3cccc(Cl)c3)nc2n1C1CC1,2%,·,?,3%,-15%
CSc1nc(COC(=O)NC(C)C)c(COC(=O)NC(C)C)n1Cc1ccccc1,·,2%,·,·,·
CCC1CCCCN1c1cc(C)nc2cc(-c3cccc(C)c3)nn12 (stereo not drawn),10µM*,1%,-10%,-27%,?
Cc1ccc(/C=C/C(=O)NCCCN2CCN(CCCNC(=O)/C=C/c3ccc(C)o3)CC2)o1,-6%,-7%,-6%,7%,0%
CCn1c(C)nc2cc(-c3nnc(-c4c(-c5ccccc5)noc4C)o3)ccc21,?,-1%,?,5µM*,7%
Cc1[nH]n(C(N)=S)c(=O)c1N=Nc1cccc(C(F)(F)F)c1,0.11µM*,?,·,0.4µM*,-4%
CC1=NN(c2ccccc2)C(=O)/C1=C\N(O)c1ccccc1,18%,?,·,1%,-5%
O=C(c1[nH]c(C(F)(F)F)nc1-c1ccccc1)N1CCN(c2cccc(C(F)(F)F)n2)CC1,·,0%,·,·,·
Cc1c(Br)c([N+](=O)[O-])nn1CC(=O)Nc1ccc(Cc2ccncc2)cc1,?,-8%,?,?,?
COc1ccc(-n2c(SCC(N)=O)nc3nc4c(cc3c2=O)COC(C)(C)C4)cc1,14%,2%,3.5µM*,2%,8%
CC(C)n1c(CN(C)Cc2ccccc2)nc2c1c(=O)n(C)c(=O)n2C,?,0%,·,1.3µM*,1%
O=C(/C=C/c1ccco1)NC(=S)Nc1cc(-c2nc3ccccc3s2)ccc1Cl,0.63µM*,-29%,12%,1µM*,?
CC1CN(S(=O)(=O)c2ccc(C(=O)Nc3nnc(-c4ccccn4)o3)cc2)CC(C)O1 (stereo not drawn),?,-3%,5%,?,-19%
SMILES,RORgamma inh,PLK1 PBD block,ALDH1A1 inh,VP16 counter,Sfp PPTase inh
CC(C)(C)OC(=O)NCC(=O)Oc1cc2oc(=O)cc(-c3ccccc3)c2cc1Cl,-7%,?,25µM*,5%,16%
N#C/C(=C\c1cc(O)c(O)c(O)c1)C(N)=O,26%,-4%,·,-12%,3.5µM*
C[C@@H]1CCN(C(=O)[C@H](CCCNC(=N)N)NS(=O)(=O)c2cccc3c2NC[C@H](C)C3)[C@@H](C(=O)O)C1,-3%[10 µM],·,·,-3%,6%
CCOC(=O)[C@]12CCCC=C1N(Cc1ccc3c(c1)OCO3)C(=O)[C@H](CC(=O)N1CCCCC1)C2,·,-14%,·,·,·
Cc1[nH]n(-c2ccccc2)c(=O)c1N=Nc1cccc(C(=O)O)c1,?,-7%,·,2.8µM*,-8%
CCCCN1C(=O)C2(NNc3ccccc3O2)c2ccccc21 (stereo not drawn),?,16%,0.28µM*,?,?
CCC(c1nc2ccccc2[nH]1)n1c(=O)c(-c2ccco2)nc2ccccc21 (stereo not drawn),·,-24%,·,·,·
CC(C)C[C@H](NC(=O)c1nc[nH]c1C(=O)N[C@@H](CC(C)C)C(=O)OCc1ccccc1)C(=O)OCc1ccccc1,7.1µM*,0%,·,?,16%
COc1ccc2c(c1)c(C(=O)N1CCN(C)CC1)c(C)n2-c1ccccc1,15%,-1%,14µM*,-21%,-5%
COC(=O)[C@]12CCCCC=C1N(Cc1ccc3c(c1)OCO3)C(=O)[C@H](CC(=O)NCC13CC4CC(CC(C4)C1)C3)C2,·,2%,·,·,·
O=C(Cn1cnc2ccccc2c1=O)OCC(=O)c1ccc2c(c1)OCCO2,32%,30µM*,?,1%,4%
CC1(C)OC(C(O)(c2cccc3c2oc2ccccc23)c2cccc3c2oc2ccccc23)C(C(O)(c2cccc3c2oc2ccccc23)c2cccc3c2oc2ccccc23)O1 (stereo not drawn),-2%[10 µM],·,4%[13.5 µM],0%[10 µM],-6%
CCCC[C@H]1CCCO[C@@](C(=O)NCc2ccc(C)o2)(C(F)(F)F)C1,-18%,·,·,5%,-26%
COc1ccc(-n2c(C)cc(/C=C3\SC(=S)N(Cc4ccco4)C3=O)c2C)cc1,96%,-16%,0.63µM*,-8%,-4%
COCc1ccc2oc(C(=O)O)cc2c1,-3%,3.4µM*,9%,2%,3%
CC(C)C1COc2cc3oc(=O)ccc3cc2O1 (stereo not drawn),2%,·,?,-15%,8%
O=c1c2ccccc2sn1-c1cc(S(=O)(=O)N2CCOCC2)ccc1N1CCCC1,2%,3µM*,0.022µM*,-2%,0.2µM*
CCOC(=O)C(=CNNc1cccc(Cl)c1)C(=O)OCC,?,9.5µM*,·,?,?
c1coc(-c2nnc3sc(C4CCCCC4)nn23)c1,-13%[10 µM],11µM*,13µM*,-2%,35µM*
Cc1sc2ncnc(N3CCN(CCOc4ccc(Cl)cc4)CC3)c2c1C,?,-1%,-6%,3.5µM*,1%
Cc1nn(C(C)C(=O)NC(C)CCc2ccccc2)c(=O)c2cc3occc3n12 (stereo not drawn),15%,-3%,·,0%,6%
COc1ccc(C(=O)CSc2cc(C)nc3nc(C)nn23)cc1OC,16µM*,-14%,?,?,7%
CCSCc1nc2ccccn2c1Br,-8%,-8%,?,5%,-4%
COCCNCC(=O)N1CCCCCC1,38%,-14%,4µM*,-7%,0%
O=C(OCC(=O)N(CCc1ccccc1)Cc1ccccc1)c1ccc(F)c(S(=O)(=O)N2CCOCC2)c1,·,3%,·,·,·
